In PubChem BioAssay (NCATS):
Results filed as inconclusive are left out. Entries that show only a call come without a potency. The source made the active and inactive calls. Unless noted, calls follow the shape of the dose curve; as a rule, active = well fitted curve in the direction sought with a large enough effect; inconclusive = small, poorly fitted or top-dose-only effect, or another doubt; inactive = no such curve, though single readings can be large; an effect the other way counts as inactive or inconclusive.

Tests used:
[1] = target: Cytochrome P450 3A4 (Homo sapiens) (UniProt P08684); test: qHTS Assay for Inhibitors and Substrates of Cytochrome P450 3A4 (AID 884); also: series mostly up to about 57 µM; nearly all actives have a fitted effect of over 50% in size
Chain of Cytochrome P450 3A4 (Homo sapiens) (P08684 whole entry, looked up): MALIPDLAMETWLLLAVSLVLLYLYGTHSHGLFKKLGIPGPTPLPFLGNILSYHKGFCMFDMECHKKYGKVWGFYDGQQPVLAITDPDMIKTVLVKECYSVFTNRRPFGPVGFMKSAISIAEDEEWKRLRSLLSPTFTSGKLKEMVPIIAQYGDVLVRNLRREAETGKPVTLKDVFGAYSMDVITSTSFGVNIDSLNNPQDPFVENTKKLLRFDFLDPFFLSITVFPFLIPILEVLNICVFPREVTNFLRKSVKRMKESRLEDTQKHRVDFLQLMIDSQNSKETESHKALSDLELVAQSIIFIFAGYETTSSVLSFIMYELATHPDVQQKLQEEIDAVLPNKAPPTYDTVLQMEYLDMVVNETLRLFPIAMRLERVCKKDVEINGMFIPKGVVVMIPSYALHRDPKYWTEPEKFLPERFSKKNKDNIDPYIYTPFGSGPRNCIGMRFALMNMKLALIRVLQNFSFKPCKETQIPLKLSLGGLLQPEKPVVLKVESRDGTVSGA
Outline: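 Luminescent readout of luciferin produced by CYP3A4 (20 nM) dealkylation of Luciferin-PPXE, 25 uM (its KM). NADPH-driven reaction ran 60 min at RT after 10 min compound preincubation; data scaled to 57 uM ketoconazole as 100% inhibition.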

[2] = MultiTox-Fluor Cytotoxicity Assay - LYMP1-001 - Dead Cells (AID 946);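 also: potency is read from the fitted curve at half-maximal effect; cells exposed to compound for 16 h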
Outline: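 Seed 2500 LYMP1-001 cells/well, incubate 5 hr at 37 C; add compound, 16 hr at 37 C; add MultiTox-Fluor reagent, 60 min RT; read dead-cell fluorescence Ex/Em=485/520. Normalize to DMSO and 15 uM tetraoctylammonium bromide.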

[3] = Cell Viability - LYMP1-002 - Assay at 16 hr (AID 948)
Outline: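 Acute cytotoxicity is scored as a concentration-dependent fall in intracellular ATP in a human lymphoblastoid line (LYMP1-002) after 16 hr compound exposure at 37 C, measured by luciferase luminescence.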

[4] = target: Alpha-galactosidase (Coffea arabica) (UniProt Q42656); test: Counterscreen for Glucocerebrosidase Inhibitors: qHTS Assay for Coffee Bean alpha-Galactosidase at pH 4.5 (AID 957); also: series mostly up to about 77 µM
Chain of Alpha-galactosidase (Coffea arabica) (Q42656 whole entry, looked up): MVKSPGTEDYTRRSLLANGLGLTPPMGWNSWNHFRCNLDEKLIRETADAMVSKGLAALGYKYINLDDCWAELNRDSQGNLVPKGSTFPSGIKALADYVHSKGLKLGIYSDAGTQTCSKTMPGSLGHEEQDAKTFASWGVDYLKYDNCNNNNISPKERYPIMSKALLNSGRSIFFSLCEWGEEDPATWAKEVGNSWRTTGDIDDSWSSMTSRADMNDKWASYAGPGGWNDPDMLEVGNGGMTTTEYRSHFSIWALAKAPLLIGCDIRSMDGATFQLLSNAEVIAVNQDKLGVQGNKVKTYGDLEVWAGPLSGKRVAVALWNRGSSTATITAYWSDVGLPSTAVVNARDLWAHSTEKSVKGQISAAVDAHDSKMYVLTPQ
Outline: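 Enzyme is added first (2 nM final), then compounds titrated from 0.7 nM to 77 uM, then 80 uM 4-methylumbelliferyl alpha-D-galactopyranoside; after 20 min at room temperature a pH 10 NaOH/glycine stop precedes fluorescence reading at 365/440 nm.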

[5] = MultiTox-Fluor Cytotoxicity Assay - LYMP1-002 - Dead Cells (AID 960); also: potency is read from the fitted curve at half-maximal effect; nearly all actives have a fitted effect of over 60% in size
Outline: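 Cells were plated, rested 5 hr, then treated with compound dilution series for 16 hr at 37 C. After adding substrate reagent and 60 min at room temperature, dead-cell protease fluorescence gave concentration-response curves fitted by the Hill equation.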

[6] = Cell Viability - LYMP1-003 - Assay at 24 hr (AID 963)
Outline: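 Cytotoxicity is scored as a concentration-dependent fall in ATP-linked luciferase signal in human lymphoblastoid LYMP1-003 cells treated 24 hr at 37 C in complete culture medium.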

[7] = Cell Viability - LYMP1-003 - Assay at 40 hr (AID 964); also: series mostly up to about 92 µM; nearly all actives have a fitted effect of over 60% in size
Outline: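 Luminescent ATP signal (CellTiter-Glo) served as the viability read-out after 40 hr compound treatment of human lymphoblastoid LYMP1-003 cells at 37 C. Decreases in ATP were fitted with the Hill equation to give AC50.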

[8] = Cell Viability - LYMP2-005 (AID 967); also: series mostly up to about 92 µM
Outline: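 qHTS viability screen in LYMP2-005 cells: 24 h at 37 C with compound, ATP luminescence via CellTiter-Glo, AC50 from Hill curves.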

[9] = Cell Viability - LYMP2-015 (AID 971); also: nearly all actives have a fitted effect of over 55% in size
Outline: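 Cells are seeded at 2500 per well and incubated 5 hr at 37 C. Compounds are added across a concentration series for 24 hr at 37 C. CellTiter-Glo is added, and luminescence is read after 30 min at room temperature.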

[10] = Cell Viability - LYMP2-023 (AID 975);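 also: cellular ATP measured by luciferase luminescence as viability proxy; series mostly up to about 92 µM; nearly all actives have a fitted effect of over 55% in size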
Outline: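 Steps: seed 2500 human lymphoblastoid cells per well, incubate 5 hr at 37 C, add compound for 24 hr at 37 C, add CellTiter-Glo, hold 30 min at room temperature, read luminescence. AC50 derived by Hill modelling.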

[11] = Cell Viability - LYMP2-025 (AID 976); also: series mostly up to about 92 µM
Outline: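 Acute cytotoxicity is scored as a concentration-dependent fall in intracellular ATP, measured by luciferase luminescence, in human lymphoblastoid LYMP2-025 cells exposed to compound for 24 hours at 37 C. AC50 values come from standard Hill fits.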

[12] = Cell Viability - LYMP2-002 (AID 977);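 also: series mostly up to about 92 µM; compound exposure lasted 24 h at 37 °C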
Outline: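 In this qHTS viability screen, 2500 human lymphoblastoid cells per well receive compound for 24 hr at 37 C, and luciferase-based ATP luminescence gives the viability signal. Tetraoctylammonium bromide serves as positive control.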

[13] = Cell Viability - LYMP2-014 (AID 983); also: series mostly up to about 92 µM; nearly all actives have a fitted effect of over 50% in size
Outline: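 Cells are plated at 2500/well and left 5 hr at 37 C. Compounds are added across a concentration range and incubated 24 hr at 37 C in complete medium. CellTiter-Glo is added, and luminescence is read after 30 min at room temperature.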

[14] = Cell Viability - LYMP1-002 - Assay at 24 hr (AID 993)
Outline: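 Acute toxicity is measured as concentration-dependent loss of cellular ATP in a human lymphoblastoid line (Coriell LYMP1-002) after 24 h treatment in complete medium. ATP is quantified by luciferase luminescence and AC50 derived by Hill modelling.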

[15] = Cell Viability - LYMP1-002 - Assay at 40 hr (AID 994); also: nearly all actives have a fitted effect of over 60% in size
Outline: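 Cells are plated at 2500 per well and rested 5 hr at 37 C. Compounds are added and incubated 40 hr at 37 C. CellTiter-Glo reagent is added for 30 min at room temperature before luminescence is read.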

[16] = target: Alpha-galactosidase (Coffea arabica) (UniProt Q42656); test: Counterscreen for Glucocerebrosidase Inhibitors: qHTS Assay for Coffee Bean alpha-Galactosidase at pH 5.9 (AID 998)
Outline: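 In 50 mM citric acid pH 5.9 with 0.005% Tween-20, coffee bean enzyme hydrolyses 80 uM 4-MU alpha-D-galactopyranoside over 20 min at RT. Activity is normalized to controls; AC50 comes from Hill-modelled concentration-response data.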

[17] = qHTS for differential inhibitors of proliferation of Plasmodium falciparum line 7G8 (AID 1815);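 also: potency is read from the fitted curve at half-maximal effect; parasite growth measured after three days of incubation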
[18] = qHTS for differential inhibitors of proliferation of Plasmodium falciparum line GB4 (AID 1816); conditions: Potency: Plasmodium falciparum GB4 proliferation inhibition;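 also: potency is read from the fitted curve at half-maximal effect; parasite growth measured after 72 h incubation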
[19] = qHTS for differential inhibitors of proliferation of Plasmodium falciparum line 3D7 (AID 1876); also: potency is read from the fitted curve at half-maximal effect
[20] = qHTS for differential inhibitors of proliferation of Plasmodium falciparum line D10 (AID 1877);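 also: potency is read from the fitted curve at half-maximal effect; parasites grown with compound for 72 h before DNA staining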
[21] = qHTS for differential inhibitors of proliferation of Plasmodium falciparum line W2 (AID 1883); conditions: Potency: Plasmodium falciparum W2 proliferation inhibition;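 also: potency is read from the fitted curve at half-maximal effect; parasites grown with compound for 72 h before lysis and staining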
[22] = qHTS for differential inhibitors of proliferation of Plasmodium falciparum line HB3 (AID 1886); conditions: Potency: Plasmodium falciparum HB3 proliferation inhibition;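 also: potency is read from the fitted curve at half-maximal effect; parasites grown with compound for 72 h before SYBR Green readout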
[23] = Validation screen for inhibitors of Lassa infection (AID 463096; calls by dose curve)
[24] = Validation screen for small molecules that induce genotoxicity in human embryonic kidney (HEK293T) cells expressing luciferase-tagged ELG1 (AID 493106)
Outline: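 Cells were dispensed at 2,000 per well, then 23 nL compound or DMSO was pinned in. After 16 hr at 37 °C and 5% CO2, ONE-Glo reagent was added. Luciferase activity was measured following 30 min at room temperature.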

For `CC(=O)[C@H]1CC[C@H]2[C@@H]3CCC4=CC(=O)CC[C@]4(C)[C@H]3CC[C@]12C`, the Potency [1] was “inactive”, the Potency [2] was 50.1 µM (active) and the outcome [3] was “inactive”. The outcome [4] was “inactive”, the Potency [5] was 10 µM (active) and the outcome [6] was “inactive”. For the same compound, the Potency [7] was “inactive”, the outcome [8] was “inactive” and the outcome [9] was “inactive”. For the same compound, the outcome [10] was “inactive”, the outcome [11] was “inactive” and the outcome [12] was “inactive”. For the same compound, the outcome [13] was “inactive”, the outcome [14] was “inactive” and the Potency [15] was “inactive”. The outcome [16] was “inactive”, the Potency [17] was 8.91 µM (active) and the Potency [18] was 12.6 µM (active). The Potency [19] was 11.2 µM (active), the Potency [20] was 12.6 µM (active) and the Potency [21] was 7.94 µM (active). The Potency [22] was 8.91 µM (active), the Potency [23] was “inactive” and the outcome [24] was “inactive”.
